Measurements: the supplement of paper PMC6555819

Legend:
Assay in all cases: PBM binding z-score (relative to random genomic background probes); higher = stronger binding; sequences stand for … in GC…GCGATTGACAGCGTAGAATGAAGG
[1] = system: PPARg:RXRa DBDmut IVT, anti-RXR (DBD mutation: RXRa K156A/R161A, NR concentration 270 nM, RXRa partner concentration 90 nM)
In short: (§1)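 Ligand-free nuclear receptor dimers were bound for 1 h to custom Agilent 4×180K protein-binding microarrays. Detection used antibodies against each partner (one per run). Binding z-scores rest on regression-normalized fluorescence, with random background probes as the reference.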

[2] = system: PPARg:RXRa IVT, anti-PPARg (NR concentration 270 nM, RXRa partner concentration 90 nM)
In short: as §1

[3] = system: PPARg DBDmut:RXRa IVT, anti-PPARg (DBD mutation: PPARg1 K132A/R137A, NR concentration 270 nM, RXRa partner concentration 90 nM)
In short: as §1

[4] = system: PPARg DBDmut IVT, anti-PPARg (DBD mutation: PPARg1 K132A/R137A, NR concentration 270 nM)
In short: as §1

[5] = system: PPARg homodimer (NR concentration 180 nM)
In short: as §1

[6] = system: PXR:RXRa (NR concentration 270 nM, RXRa partner concentration 90 nM)
In short: as §1

[7] = system: PXR homodimer (NR concentration 270 nM)
In short: as §1

[8] = system: RARa:RXR (NR concentration 270 nM, RXRa partner concentration 90 nM)
In short: as §1

[9] = system: RARa homodimer (NR concentration 270 nM)
In short: as §1

[10] = system: RARb:RXRa (NR concentration 270 nM, RXRa partner concentration 90 nM)
In short: as §1

Sequence | PBM binding z-score [1] | PBM binding z-score [2] | PBM binding z-score [3] | PBM binding z-score [4] | PBM binding z-score [5] | PBM binding z-score [6] | PBM binding z-score [7] | PBM binding z-score [8] | PBM binding z-score [9] | PBM binding z-score [10]
TTACCAAGGCGAAGGTCGTTGATCCCTCTGTAGA | 0.0514 | 1.72 | -0.587 | -0.677 | 1.25 | 1.16 | 0.0255 | 1.26 | -0.525 | 0.787
ACAATTAGTTGAGACGAGGGCAACCGATAGGTTG | -0.0279 | 0.475 | 0.916 | 0.299 | 0.566 | 1.37 | 0.711 | 1.13 | 0.878 | 1.14
TCATATAGGTAATACAGGTGAAAGTGGGCATCTA | 4.07 | 3.76 | 0.893 | 1.47 | 1.79 | 1.02 | 0.455 | 1.35 | 1.57 | 0.826
CAGCTTAGGTCAGGGCCAGTATAGGAGGAACGTT | 1.28 | 0.782 | -0.279 | -1.2 | 1.34 | 0.726 | 0.0136 | 1.68 | 0.556 | 3.79
CTACCAAGGTGAACAAGGTTGTTGATTACTATTC | 2.39 | 2.42 | -0.144 | 0.038 | 0.436 | 1.04 | 0.435 | 0.73 | 0.287 | 1.57
AGGATGAGGTTATTAAGATCAGGGAATTGCGGTC | 0.511 | 0.741 | 0.904 | 0.665 | 1.83 | 1.69 | 1.82 | 1.53 | 0.954 | 1.72
CGAACTAGGTCTTCCAGGACAGTGAATACATTGA | 4.68 | 3.48 | 0.439 | 0.129 | -0.375 | -0.421 | -0.138 | -0.242 | -0.331 | 0.384
CCTCGGAGGACAACAGGAGGTCAGAGGTGCCAGA | -0.227 | 0.737 | -1.23 | -1.03 | 1.99 | 2.36 | 0.719 | 2.6 | 0.638 | 3
CGTCCAAGGTCAGAGAGGCCAGTGAATGCCGAGT | 2.19 | 2.04 | -0.142 | -0.792 | 1.17 | 2.83 | 2.62 | 2.56 | -0.0378 | 4.62
ACAGACAGGTGATGAAGGTTACTCAGGCTATCAT | 0.431 | 0.604 | 0.785 | -0.154 | 0.281 | 0.38 | 0.162 | 0.715 | 0.502 | 0.957
TCTTGTAGATAAAGCAGGTTAAGAAAGCCTGAGT | 1.9 | 0.689 | -0.607 | 0.523 | 0.35 | 0.561 | 0.376 | 0.708 | 0.783 | 0.2
GATACAGGGTCAGCTATAGGCCAGAGTATGGAAA | 1.05 | 2.31 | 0.261 | 0.123 | 1.68 | 2.14 | -0.0446 | 3.35 | 0.261 | 4.02
CAGCCTAGGACAGGGCCAGTATAGGAGGAACGTT | -0.459 | -0.805 | -1.23 | -1.3 | 0.0188 | -0.859 | -0.323 | -0.684 | -0.467 | -0.0437
TCGAGTAGGTTAGTCGGGGCATTCAGCCAACATA | 2.04 | 1.69 | -0.526 | -0.18 | -0.242 | -0.0448 | -0.488 | 0.00411 | -0.698 | 0.351
CCTTACGGGCCAAGGTTATAGCACGGGTGGTACG | -0.837 | -0.312 | -1.25 | -0.861 | 0.309 | 0.0685 | -0.372 | 0.242 | 0.00233 | 1.13
ACTTACGGGTCAACGTGGTTATAGCACGCGTATA | 3.4 | 3.77 | 1.64 | 1.34 | 2.74 | 3.45 | 0.0483 | 4.28 | 1.23 | 4.02
GCTCGGAGGACAAGATCAGAGCTTTGTCCGTAGA | -0.785 | -0.327 | -1.13 | -1.46 | -1.73 | -0.776 | -0.689 | -0.823 | -1.48 | 0.581
TCAGACAGGTGAAGGGAACTCAGGTACGCAGTCG | 2.87 | 0.387 | -0.0761 | -0.559 | 0.811 | 0.733 | 0.499 | 0.697 | 0.593 | 1.04
GCTTACGGGCCAAAGGTTATAGCATGAATAGAAT | 1.06 | 3.69 | -0.252 | 0.373 | 0.626 | 2.27 | 0.0168 | 3.13 | 0.0801 | 1.81

Sequence | PBM binding z-score [1] | PBM binding z-score [2] | PBM binding z-score [3] | PBM binding z-score [4] | PBM binding z-score [5] | PBM binding z-score [6] | PBM binding z-score [7] | PBM binding z-score [8] | PBM binding z-score [9] | PBM binding z-score [10]
TAGCCTAGGTCATGCGGGCCCGTATAGTGTCGGC | 1.87 | 3.05 | -0.348 | 0.0155 | 0.405 | 1.07 | -0.531 | 2 | -0.428 | 3.62
TAGCCTAGGTCAGATAGGGCCAGTATACGCTATA | 0.509 | 1.38 | 0.269 | 0.324 | 0.391 | 1.37 | -0.14 | 0.802 | -0.488 | 3.05
CCTTACGGGTCACTGACAGGTAATAGCATTTGGA | 3.21 | 3.64 | 1.3 | 1.52 | 4.26 | 2.95 | -0.116 | 4.05 | 1.66 | 3.79
CGAACTAGGTCTTTGACAGGACAGTGAATAGTAA | 4.79 | 3.63 | 0.956 | 0.308 | 0.0171 | -0.285 | -0.19 | 0.0375 | -0.136 | 0.0398
CAAACTAGGTCAAGGTCAAAGCCGGTTTGTGCCA | 8.75 | 8.89 | 2.59 | 0.00542 | 2.93 | 4.89 | 1.4 | 4.84 | 0.855 | 5.2
CCTTACGGGTCACGAGGTTATATCACGACGAGCG | 4.44 | 5.64 | 1.38 | 0.342 | 2.85 | 4.59 | 0.517 | 5.8 | 0.866 | 4.5
ATATGTAGGTGACATCCGGGTCATTCAGGCTATG | 7.69 | 8.07 | 4.09 | 3.49 | 3.11 | 3.52 | 2.13 | 3.62 | -0.0147 | 2.14
ATCTCTAGGAAAAAGTTCAGTGAATCCCGAGGAT | -0.718 | -0.0888 | 0.814 | 0.266 | 0.423 | 0.837 | 0.888 | 0.235 | 1 | 1.78
ATCTCTGGGTAAAGATAGTTCAGTGAATGCAAAT | 1.83 | 1.65 | 1.05 | 1.76 | 0.681 | 1.17 | 0.829 | 0.549 | 1.1 | 0.828
GCGACTGGGGCCAAGCAGGTTACCATAAGGTTGG | -0.26 | -0.0452 | -0.943 | -1.96 | -0.242 | -0.00892 | -0.184 | 0.223 | -1.01 | 1.14
AGAACGAGGTTATTAAGATCAGGGAATTGCGGTC | 2.38 | 2.16 | 0.246 | 0.0385 | 0.237 | 1.04 | 0.955 | 1.08 | -0.125 | 1.32
ATCTCTAGGTAAAGATATTTCAGTGAATGCAAAT | 2.46 | 1.88 | 1.53 | 1.33 | 0.424 | 0.367 | 0.337 | 0.994 | 1.26 | 0.0831
ACTATTAGTTGACTTAGGGCAACCAATACGACGC | 0.203 | 0.66 | 0.926 | 0.817 | 0.6 | 0.385 | 0.557 | 0.714 | 0.139 | 0.985
GCTAGTTGGTCAGTAAAAGGCCACACACCGGTCG | -0.0753 | 0.216 | -0.775 | -1.15 | 0.58 | -0.0291 | -0.108 | 0.345 | -0.305 | 1.42
CCGAGTAGGTGATGGGGCATTCAGGCAACGGTGA | 2.92 | 3 | 0.0749 | -1.06 | 0.758 | -0.262 | -0.379 | -0.226 | -0.778 | 0.297
CCTCGGAGGACAACTGGAGGTCAGAGCTGCCAGA | 0.198 | 0.595 | -1.19 | -1.87 | 2.05 | 2.52 | 0.545 | 2.84 | 0.162 | 3.07
CCTAGTTGGTCAGTAGGTCACACACCGGATATGA | 4.79 | 5.74 | 0.241 | 0.396 | 3.06 | 1.68 | 0.364 | 2.76 | 2.47 | 2.91
TCTTGTAGATCAGCAGGAGGTTAAGAAAGATCGA | 1.2 | 0.727 | 0.985 | 0.0884 | -0.244 | 0.907 | -0.404 | 0.574 | -0.978 | 0.468
CGAACTAGGTCATCCAGGACAGTGAGTACATTGA | 8.47 | 8.31 | 2.59 | 1.36 | 2.5 | 2.8 | 8.11 | 2.46 | 0.186 | 3.92
